KKLEB cytotox – counter-screen for CF NF-kB inhibitors: cytotoxicity | KKLEB CF airway cells viability, ATPlite luminescence, overnight; stronger effect = lower value; cells stimulated with P. aeruginosa culture filtrate | activity change (cytotoxicity), % at 5 µM | 360,000 compounds, 0.36% hits | AID 602141;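 active = corrected activity change at or below -50% at 5 µM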
CF NFkB block – cystic fibrosis NF-kB activation inhibition; KKLEB NF-kB-GFP reporter, PAF-induced, GFP fluorescence overnight; inhibition, % at 5 µM; AID 588850; 360,000 compounds, 0.86% hits;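 active = at least 50% inhibition at 5 µM, scaled per plate between neutral and stimulator controls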;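 note: PAF is a Pseudomonas aeruginosa culture filtrate used as stimulus; plate controls were PAF-stimulated DMSO wells for no effect and unstimulated DMSO wells for full effect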
HIF-2a inh – inhibitors of HIF-2a. 360,000 compounds, 0.72% hits. inhibition, % at 18.8 µM. 786-0 RCC cells HIF-2a reporter, luciferase luminescence, overnight;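 active = inhibition of the luminescence signal of 40% or more relative to plate controls, in a single-dose primary screen at 18.75 µM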
TROY NFkB inh – inhibitors of TROY-dependent NF-kB signaling | 360,000 compounds, 0.98% hits | Q293 LMP1-TROYcd NF-kB luciferase reporter, 4 h | inhibition, % at 10 µM;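 active = compounds whose plate-normalised and pattern-corrected inhibition of the luciferase reporter signal at the single screening dose is 50% or more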
Peg3 prom inh – reduces Peg3 promoter-driven luciferase expression in HeLa; HeLa PEG-Prom luciferase reporter, luminescence, overnight; 360,000 compounds, 1.7% hits; inhibition, % at 20 µM;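 active = inhibition of at least 50% at 20 µM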
TWEAK-Fn14 inh – inhibitors of TWEAK-Fn14 interaction signaling; TWEAK-stimulated Fn14 reporter cells, luciferase luminescence, 8 h; inhibition, % at 10 µM; 360,000 compounds, 2% hits; AID 1159606; in the data active = inhibition above about 50%
Mdm2 MdmX conf – Mdm2/MdmX (human) interaction inhibition, confirmed. AID 504601. shares compounds with HIF-2a inh. inhibition, % at 8 µM. SaOS-2 split-luciferase Mdm2/MdmX complementation, luminescence. 740 compounds, 99% hits;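 active = mean inhibition of the luminescence signal across two replicates at or above 26 percent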
HIF-2a inh conf – HIF-2a inhibition, single concentration confirmation. AID 651580. shares compounds with HIF-2a inh. 786-0 RCC cells, HIF-2a luciferase reporter luminescence, overnight. inhibition, % at 18.8 µM. 1,800 compounds, 56% hits;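 active = mean inhibition across four replicates of at least 40 percent at the single tested concentration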
HIF-1a cs – counter-screen for HIF-2a inhibitors: HIF-1a inhibition in MiaPaCa-2 cells. shares compounds with HIF-2a inh. MiaPaCa-2 HIF-1a luciferase reporter, desferoxamine, overnight. inhibition, % at 18.8 µM. 1,800 compounds, 72% hits. AID 651589;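 active = mean inhibition of the reporter signal across four replicates at the single tested dose of 50% or more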
* marks the source's active call; other numbers are inactive results; / = not tested or not shown. Shown are actives, neighbours in structure and some others; about 4% of the full set was active somewhere.

SMILES	KKLEB cytotox	CF NFkB block	HIF-2a inh	TROY NFkB inh	Peg3 prom inh	TWEAK-Fn14 inh	HIF-2a inh conf	HIF-1a cs	others
c1ccc(CN2CCC3CC2c2cc(N4CCCCC4)ccc23)cc1 (stereo not given)	0	-16	-13	-15	5	-5	/	/
Cc1occc1C(=O)N1CCN(S(=O)(=O)c2ccc(F)cc2)CC1	0	-17	-21	-27	10	4	/	/
Cc1ccccc1C(=O)N/N=C/c1ccc([N+](=O)[O-])s1	1	-4	76*	6	50*	13	90*	95*
O=c1ccc(-c2ccc(S(=O)(=O)N3CCN(c4cccc(Cl)c4)CC3)o2)n[nH]1	3	-7	14	2	22	-24	/	/
Cc1cccc(NC(=O)COC(=O)CCc2c[nH]c3ccccc23)c1	10	20	4	-16	-1	0	/	/
COc1cccc(-c2coc3cc4oc(=O)c(CCC(=O)O)c(C)c4cc23)c1	1	-40	40*	18	21	3	57*	51*
COc1ccc(-c2noc(CCCC(=O)O)n2)cc1	4	-1	84*	40	9	78*	94*	80*
COc1ccc(C(CNC(=O)C(C)Sc2ccccc2)N2CCOCC2)cc1 (stereo not given)	5	-6	13	-36	-7	6	/	/
Cc1cc(C)c(NC(=O)CN(C)C(C)C(=O)N2CCc3ccccc32)c(C)c1 (stereo not given)	-31	26	13	3	20	9	/	/
C#CCn1c(S(=O)(=O)Cc2ccc(C)cc2)nc(-c2ccccc2)c1-c1ccccc1	16	-16	-17	-1	33	-52	/	/	Mdm2 MdmX conf=100*
COc1ccccc1-c1cc(C(F)(F)F)nc(S(=O)(=O)CCCC(=O)N2CCCCC2C)n1 (stereo not given)	-75*	92*	91*	65*	110*	83*	91*	107*
Cn1c(/C=C/c2ccc([N+](=O)[O-])o2)nc2ccccc2c1=O	-6	-11	75*	-3	110*	28	-7	105*	Mdm2 MdmX conf=102*
CN(CCO)c1cccc2c1S(=O)(=O)N[C@@H](Cc1ccccc1)CO2	/	/	-4	-6	/	-8	/	/
Cn1cc(Cc2ccc(C(=O)N3CCCCC3)cn2)c2ccccc21	-22	-2	-16	-11	-18	-2	/	/
CCN(c1ccccc1)S(=O)(=O)c1ccc(NC(=O)c2nc(S(C)(=O)=O)ncc2Cl)cc1	-101*	102*	92*	70*	108*	88*	/	/	Mdm2 MdmX conf=102*
Cc1cc(C2(c3ccc(O)c(C)c3)C(=O)Nc3ccccc32)ccc1O	4	0	45*	21	80*	9	22	69*
O=C(COCc1cc(-c2ccc3c(c2)OCO3)on1)N1CCN(c2ccccc2)CC1	4	2	-9	0	8	-10	/	/
N#Cc1ccccc1OCC(=O)NCC(c1cccs1)N1CCOCC1 (stereo not given)	-5	20	19	-12	1	16	/	/
CCN1CCN(CCNC(=O)c2ccc(/C=C3/Sc4ccccc4N(Cc4cccc(Cl)c4)C3=O)cc2)CC1	-29	21	17	83*	97*	-38	/	/	Mdm2 MdmX conf=102*
C#CC(=O)CC1(CN(Cc2ccccc2)C(=O)OC(C)(C)C)CCCCC1	-104*	84*	44*	-9	60*	11	2	19
